About 83,000 compounds went through this panel and 20% of them were active in at least one assay; those are over-represented in the sample as a whole.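 Assay: single dose, 48 h. Readout: percent growth (0 = no net growth; negative = cell death). Active: <10.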 Unmarked numbers belong to inactive results. Active and inactive are the calls of the source.

The test system of this assay is OVCAR-4 ovarian. The assay is described as follows: NCI-60 one-dose screen, 48 h (100 = growth as untreated, 0 = no growth, -100 = all killed). To be noted: 10 µM unless noted. Here is the method: Growth inhibition of the OVCAR-4 human tumor cell line is measured as a screen for anti-cancer activity. Cells are grown in 96 well plates and exposed to the test compound for 48 hours. Compounds are tested at a single concentration, which is 10^-5 M for most compounds. The reported endpoint is percent growth (GI% or GIPRCNT), where numbers from 0 - 100% represent growth inhibition, and numbers from -100% - 0 represent cell death. For example, a value of 40 represents 60% growth inhibition. A value of 0 means no net growth occurred over the course of the experiment. A value of -40 indicates 40% of cells at the beginning of the experiment died by the end of the experiment. A value of -100 means all cells are dead at the end of the experiment.
NCI-60 Human Tumor Cell Lines Screen was performed using the standard one-dose NCI protocol, which is described in more detail at https://dtp.cancer.gov/discovery_development/nci-60/default.htm.
Compounds with GIPRCNT values below 10 were considered active. Activity score was based on GIPRCNT using the following formula: […]
Score is 0 for GIPRCNT values of 100 or above, 50 for GIPRCNT values of 0, and 100 for GIPRCNT values of -100.
For the molecule `COc1cc(/C=C/C(=O)c2cccc(-n3cc(-c4ccc(Cl)cc4)[nH]c3=O)c2)ccc1O`, the growth is 57%.

Turning to `Nc1c(Cl)cc(/C=C2\C=Cc3ccccc32)cc1Cl`, the growth is 107%. As to `Cc1nn(C)c2ncnc(N/N=C/c3cccc(O)c3O)c12`, the growth was 22%. As for `C=C(C)[C@@H]1CC[C@]2(C(=O)Nc3ccccn3)CC[C@]3(C)[C@H](CC[C@@H]4[C@@]5(C)CCCNC(C)(C)[C@@H]5CC[C@]43C)[C@@H]12`, the growth is 8.81% (active). `CCn1cc(Cc2cc(C(=O)Nc3cc4cc(OC)c(OC)cc4c(C)n3)ccc2Cl)cn1`: the growth is 58.2%. In the case of `O=C1/C(=C/c2ccc(Cl)cc2)CN(C(=O)C(Cl)Cl)C/C1=C\c1ccc(Cl)cc1`, the growth is 1.03% (active). On to `O=C(/C=C/c1cn(-c2ccccc2)nc1-c1ccccc1)CCC(=O)NO`, for which the growth is 112%. In the case of `C[C@H]1[C@H](C)CC[C@]2(C(=O)NCCNCCN)CC[C@]3(C)C(=CC[C@@H]4[C@@]5(C)CCC(=O)C(C)(C)[C@@H]5CC[C@]43C)[C@H]12`, the growth is 77.4%. As for `Cc1ccc(C(=O)c2ccc(CC(=O)N/N=C/c3cccc(O)c3O)n2C)cc1`, the growth was 29.1%. `COc1ccc2c(c1)CC[C@@H]1[C@@H]2CC[C@]2(C)C3C(=CC(COC(C)=O)C4C(=O)N(c5ccc(Cl)cc5)C(=O)C43)C[C@@H]12` (stereo not given in full): the growth is 101%. The result for `Cc1ccc(S(=O)(=O)OC[C@]23CCC(C)(C)C[C@H]2C2=CC[C@@H]4[C@@]5(C)CCCNC(C)(C)[C@@H]5CC[C@@]4(C)[C@]2(C)CC3)cc1` reads 23.3%. `Cc1cc(C)c2c(c1)N(C)c1ncnc(-n3c(C)nc4cc(C)ccc43)c1CC2C` (stereo not given): the growth is 58.1%. With `CNC(=O)NCC1OC(n2cnc3c(NC(=O)Nc4ccccc4)ncnc32)C2OC(=O)CC12` (stereo not given), the growth was 106%. `Nc1cc(C(=O)O)cc(-n2c(O)c(C=C3N=c4ccccc4=N3)sc2=S)c1`: the growth is 101%. `O=C1/C(=C/c2c[nH]c(=O)[nH]c2=O)SC(=S)N1Cc1ccccc1`: the growth was 105%. Turning to `CN1CCN(Cc2ccc(NC(=O)c3cncc(C#Cc4cnc(N)cc4C#N)c3)cc2C(F)(F)F)CC1`, the growth is 23.2%. For the molecule `COC1C(O)CC(OC2CC(OC3CC(O[C@@H]4C(=O)c5c(cc6cc(OC7CC(OC8CC(O)C(O)C(C)O8)C(O)C(C)O7)c(C)c(O)c6c5O)CC4[C@H](OC)C(=O)C(C)=O)OC(C)C3O)OC(C)C2O)OC1C` (stereo not given in full), the growth is 10.7%. As to `CN(C)c1ccc(C(=S)c2ccc(N(C)C)cc2)cc1`, the growth was 83%.

`C=C1C(=O)O[C@H]2[C@H]1CC/C(COC(=O)NCc1ccc(Cn3c(=O)sn(-c4ccc(I)cc4)c3=O)cc1)=C\CC[C@@]1(C)O[C@@H]21`: the growth was 58.9%. On to `c1cc(OCCN2CCCCCC2)ccc1CNc1ccc2nc(CCC3CCCCC3)[nH]c2c1`, for which the growth was 51.4%.

With `O=C1C=CC2(O)OC/C(=C\c3ccccc3)C(O)=C2C1=O` (stereo not given), the growth is 30.4%. The result for `CCCCn1c(NC(C)=O)c(S(=O)(=O)c2ccccc2)c2nc3ccccc3nc21` reads 100%; that for `COc1ccc(-c2cn(Cc3cc4ccccc4s3)nn2)cc1OCCN1CCCCC1`, 68.2%; that for `COc1ccc(-c2cc(-c3cccnc3)nc3sc4c(N)c(C(C)=O)c(-c5ccccc5)nc4c23)cc1OC`, 90.7%. Turning to `CSc1nc(-c2ccco2)c(C#N)c(=O)n1C`, the growth was 103%. As to `COc1cc(C[C@H]2COc3cc(O)cc(O)c3C2=O)ccc1O`, the growth is 63.1%.

Take `CCOC(=O)c1nnn(Cc2cc(=O)oc3ccc(O)cc23)c1C`: the growth was 109%. With `COC(=O)c1ccc2c(c1)c1c(C)c3cnccc3c(C)c1n2C`, the growth is -14.8% (active). As to `N#Cc1c(-c2cccc(Cl)c2)cc(-c2cccnc2)[nH]c1=O`, the growth was 102%. On to `COc1ccc2cc(C(=O)N3CCC([C@@H](C)C(=O)NCc4ccc5c(c4)OCO5)CC3)[nH]c2c1`, for which the growth is 53.3% [50 µM]. On to `N#CSc1c[nH]c2ccc(/C=C/C(=O)/C=C(O)/C=C/c3ccc4[nH]cc(SC#N)c4c3)cc12`, for which the growth is 18.6%. For the molecule `C=CN(C(=O)N1CCN(c2cc3c(cc2F)c(=O)c(C(=O)O)cn3C2CC2)CC1)c1nc(-c2ccc(Cl)cc2)cs1`, the growth was 78.4%. `O=C(/C=C/C12c3ccccc3C(c3ccccc31)C1C(=O)NC(=O)C12)c1ccco1` (stereo not given): the growth is 53.4%.

As to `O=C(Nc1ncc(Cc2ccccc2)s1)c1sc2ccccc2c1Cl`, the growth was 68.1%. Consider `C=C1CC[C@@H]2C(C)(C)[C@H](O)CC[C@@]2(C)[C@@H]1COc1ccc2ccc(=O)oc2c1`, for which the growth was 50.8%. For the molecule `CCCCCCCCCCOC(=O)c1nn(C(C)=O)c2cc(C)c(C)cc12`, the growth is 0.466% (active).

Turning to `Cn1cc(-c2csc(-c3cn(CCCN4CCOCC4)c4ccc(F)cc34)n2)c2cccnc21`, the growth is 56.6%. Take `Cc1cccc(N2C(=O)/C(=C/C(Cl)=C/c3ccc([N+](=O)[O-])cc3)SC2=S)c1C`: the growth was 19.8%. With `Clc1ccc(Nc2nnc(CNc3ccccc3)c3ccccc23)cc1`, the growth was 19.3%.

`CCCC(=O)NC(c1ccc2c(c1)OCO2)c1cc(Cl)c2cccnc2c1O` (stereo not given): the growth was 19.3%.
